Reference: PubChem BioAssay (NCI)
Values joined by “and” are separate entries in the source; they are usually repeats but may differ in a detail not shown here. Identical values can stand only once. Compounds without any hit were thinned out: in the full panel of roughly 83,000, 20% have a hit.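 Cell lines were cultured in 96-well plates, exposed to a single compound concentration, and assessed for percent growth 48 hours later.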 A number with no mark means an inactive call. Active and inactive are the calls of the source. How the source made its calls: active means growth percent below 10; inactive means the rest.

test system: MDA-MB-468 breast; assay: NCI-60 one-dose screen, 48 h (100 = growth as untreated, 0 = no growth, -100 = all killed); conditions: 10 µM unless noted

SMILES	growth
CCCn1ccnc1C(O)c1ccc(OCc2ccccc2)c(OC)c1 (stereo not given)	90.5%
COC(=O)c1c(C)[nH]c(/C=C2\N=C(c3ccc[nH]3)C=C2OC)c1C	-69.4% (active)
Cc1onc(-c2c(F)cccc2Cl)c1-c1ncc(-c2ccc(Br)cc2)o1	28.4%
COc1ccc(OC)c2ncccc12	89.9%
O=C1C=Cc2ccccc2/C1=C/c1[nH]c(=O)[nH]c1O	41.5%
N/N=C(/Cc1ccccc1)NNC(N)=S	115%
c1ccc(Cn2cnc3ccc(-c4nc(-c5ccc6c(c5)ncn6C5CCCCC5)cn5ccnc45)cc32)cc1	-35.7% (active)
Cc1ccc(-c2nn(-c3ccccc3)cc2/C=C/C(=O)c2ccc(NC(=O)CCCCCCC(=O)NO)cc2)cc1	70.9%
O=c1oc2cc(OS(=O)(=O)c3ccccc3)ccc2c2c1CCCCC2	44.3%
COc1ccc(/C=C(\C#N)c2ccc(OC)cc2)cc1	7.49% (active)
Cn1c(=O)n(-c2ccc(C(C)(C)C#N)cc2)c2c3cc(-c4cnc5ccccc5c4)ccc3ncc21	-24.6% (active) and -48.4% (active)
O=C(CCCSc1nc(-c2ccccc2)cc(-c2ccccc2)n1)NO	-38% (active)
CC(=O)O[C@@H]1CC2C(C)(C)CCCC2(C)C2=C1C(=O)C(C(C)C)=CC2=O (stereo not given in full)	-35.6% (active)
O=C1C(Nc2ccc(Br)cc2)=C(I)C(=O)c2ncccc21	-81.4% (active)
COc1ccc(-c2cc(=O)oc3ccc(Cl)cc23)cc1F	26.5%
